# Source: PubChem BioAssay AID651744 (Broad Institute, 2012)
# Among all 5,600 compounds or so, about 3,100 (55%) were called active. Not shown: some 3% with an inconclusive outcome.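 How the source made its calls: active means mean loss of cell viability signal at or above a set limit, and enough replicates individually reaching it; inconclusive means meets only the mean limit or only the replicate share; inactive means meets neither condition.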 The set was probably picked from earlier hits. The list is a sample of the results.
# Experiment: viability loss of mouse 3T3 cells – cell-based, cherry-pick, single point, set 2, cytotoxicity control, confirmation (AID 651744);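 further: 0% = median of neutral control wells and 100% = median of positive control wells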
# Settings: NIH/3T3 viability, CellTiter-Glo ATP luminescence, 90 h; at 24.9 µM; stronger effect = higher value
row,SMILES,inhibition
1,O=S(=O)(Cc1ccccc1)N1CCCCN2[C@@H](CO)[C@H](c3ccc(-c4cccnc4)cc3)[C@@H]2C1,-12.4% (inactive)
2,COc1cccc(S(=O)(=O)N2C[C@@H](O)COC[C@@H]3O[C@H](CC(=O)Nc4ccccc4)CC[C@H]32)c1,26.4% (inactive)
3,C[C@@H]1CN([C@H](C)CO)C(=O)c2cc(-c3cncnc3)cnc2O[C@H]1CN(C)C(=O)Nc1ccc2c(c1)OCO2,2.69% (inactive)
4,CNC[C@H]1OCCCC[C@H](C)Oc2ccc(NC(=O)Nc3c(C)noc3C)cc2C(=O)N([C@H](C)CO)C[C@H]1C,11.5% (inactive)
5,CC(C)C#Cc1ccc2c(c1)O[C@H](CN(C)Cc1ccccc1)[C@H](C)CN([C@@H](C)CO)S2(=O)=O,106% (active)
6,C[C@@H]1CN([C@@H](C)CO)S(=O)(=O)c2ccc(/C=C/c3ccccc3)cc2O[C@H]1CN(C)Cc1ccccc1,72.5% (active)
7,C[C@@H]1CCCCO[C@H](CN(C)Cc2ccc(C(F)(F)F)cc2)[C@H](C)CN([C@H](C)CO)C(=O)c2cc(NC(=O)Nc3ccc(F)cc3)ccc2O1,-19.7% (inactive)
8,COc1ccc(CN(C)C[C@H]2OCCCC[C@H](C)Oc3ccc(NC(=O)Nc4ccc5c(c4)OCO5)cc3C(=O)N([C@H](C)CO)C[C@@H]2C)cc1,103% (active)
9,Cc1ccc(S(=O)(=O)Nc2ccc3c(c2)C(=O)N([C@H](C)CO)C[C@H](C)[C@H](CN(C)C(=O)Nc2ccc(F)cc2)OCCCC[C@H](C)O3)cc1,1.65% (inactive)
10,COc1ccccc1C#Cc1ccc([C@@H]2[C@H](CO)N3CCCCN(C(=O)C4CC4)C[C@@H]23)cc1,100% (active)
11,C[C@H]1CN([C@@H](C)CO)C(=O)CCCn2cc(nn2)CO[C@H]1CN(C)C(=O)c1ccccc1,7.66% (inactive)
12,COc1ccc(NC(=O)N2CC[C@@H]3[C@@H](CO)N(C)c4ccc(-c5cccc(F)c5)cc4[C@@H]32)cc1,20.7% (inactive)
13,COc1ccc(S(=O)(=O)Nc2ccc3c(c2)C(=O)N([C@H](C)CO)C[C@H](C)[C@H](CN(C)Cc2ccc(C(F)(F)F)cc2)O3)cc1,97.6% (active)
14,O=C(c1ccncc1)N1CCCCN2[C@H](CO)[C@H](c3ccc(-c4ccccc4)cc3)[C@H]2C1,5.4% (inactive)
15,C[C@H](CO)N1C[C@H](C)[C@@H](CN(C)S(=O)(=O)c2ccccc2F)Oc2ncc(C#Cc3ccccc3F)cc2C1=O,46.5% (active)
16,C[C@H]1CN([C@@H](C)CO)S(=O)(=O)c2ccc(C#Cc3cccc(F)c3)cc2O[C@@H]1CN(C)S(=O)(=O)c1cn(C)cn1,77.2% (active)
17,CN1C(=O)c2cc(NC(=O)Nc3ccccc3F)ccc2OC[C@H]2O[C@H](CC(=O)NCc3ccc(-c4ccccc4)cc3)CC[C@H]21,23% (inactive)
18,O=S(=O)(c1ccccc1)N1CC[C@@H]2[C@@H](CO)Nc3ccc(-c4ccccc4F)cc3[C@@H]21,23.8% (inactive)
19,C[C@H](CO)N1C[C@H](C)[C@H](CN(C)S(=O)(=O)c2ccc(F)cc2)OCCCC[C@H](C)Oc2ccc(NS(=O)(=O)c3ccc(Cl)cc3)cc2C1=O,18.4% (inactive)
20,C[C@@H]1CN([C@@H](C)CO)C(=O)c2cc(C#Cc3ccccc3)cnc2O[C@H]1CN(C)C(=O)c1ccccn1,34.3% (active)
21,C[C@H]1CCCCO[C@H](CN(C)Cc2ccc(C(F)(F)F)cc2)[C@@H](C)CN([C@@H](C)CO)C(=O)c2cc(NC(=O)C3CCCCC3)ccc2O1,25.9% (active)
22,C[C@H](CO)N1C[C@H](C)[C@H](CN(C)Cc2cccnc2)Oc2cc(C#CC3CCCC3)ccc2S1(=O)=O,104% (active)

row,SMILES,inhibition
1,C[C@@H]1CN([C@@H](C)CO)C(=O)c2cc(NC(=O)Nc3cccc4ccccc34)ccc2O[C@@H](C)CCCCO[C@H]1CN(C)Cc1ccccc1,104% (active)
2,CCCC#Cc1ccc([C@H]2[C@H](CO)N3CCCCN(C(=O)c4ccc5c(c4)OCO5)C[C@@H]23)cc1,85.9% (active)
3,O=C(Nc1ccc2c(c1)[C@@H]1C[C@H](CC(=O)N3CCOCC3)O[C@@H](CO)[C@@H]1O2)c1ccc2c(c1)OCO2,4.7% (inactive)
4,Cc1ccccc1S(=O)(=O)N1CC[C@H]2[C@H](CO)Nc3ccc(-c4cccc(F)c4)cc3[C@H]21,105% (active)
5,CC(C)(O)C#Cc1ccc([C@@H]2[C@H](CO)N3CCCCN(C(=O)c4cccc(F)c4)C[C@@H]23)cc1,1.66% (inactive)
6,C[C@H](CO)N1C[C@H](C)[C@H](CN(C)S(=O)(=O)c2cccc(F)c2)Oc2ncc(/C=C/c3ccccc3)cc2C1=O,76% (active)
7,C[C@@H]1CN([C@H](C)CO)S(=O)(=O)c2ccc(C#C[C@@H](C)O)cc2O[C@@H]1CN(C)Cc1ccc(-c2ccccc2)cc1,105% (active)
8,C[C@@H]1CN([C@@H](C)CO)S(=O)(=O)c2ccc(C#CCC3CCCC3)cc2O[C@H]1CN(C)C(=O)CC1CC1,104% (active)
9,C[C@@H]1CCCCO[C@H](CN(C)C(=O)Nc2cccc3ccccc23)[C@H](C)CN([C@H](C)CO)C(=O)c2cc(NS(=O)(=O)c3cccs3)ccc2O1,2.06% (inactive)
10,C[C@H]1CN([C@@H](C)CO)S(=O)(=O)c2ccc(C3=CCCCC3)cc2O[C@@H]1CN(C)Cc1ccccc1,106% (active)
11,CO[C@H](CN(C)S(=O)(=O)c1ccc(Cl)cc1)[C@@H](C)CN(Cc1ccccc1Cl)[C@H](C)CO,74% (active)
12,C[C@@H]1CCCCO[C@H](CN(C)S(=O)(=O)c2cccs2)[C@H](C)CN([C@H](C)CO)C(=O)c2cc(NS(=O)(=O)c3ccc(F)cc3)ccc2O1,-27.9% (inactive)
13,C[C@H](CO)N1C[C@H](C)[C@@H](CN(C)C(=O)Nc2cc(F)ccc2F)Oc2cc(C#CC3CC3)ccc2S1(=O)=O,55.6% (active)
14,O=C(c1ccc(F)cc1)N1CCCCN2[C@H](C1)[C@@H](c1ccc(C#CC3(O)CCCC3)cc1)[C@@H]2CO,18% (inactive)
15,CCc1cnc(N2[C@H](C#N)[C@H](c3ccc(C4=CCCC4)cc3)[C@@H]2CO)s1,7.03% (inactive)
16,Cc1ccccc1-c1ccc([C@H]2[C@H]3CN(S(=O)(=O)c4ccc(F)cc4)CCCCN3[C@H]2CO)cc1,103% (active)
17,CC(C)CC#Cc1cnc2c(c1)C(=O)N([C@@H](C)CO)C[C@@H](C)[C@H](CN(C)C(=O)Cc1ccncc1)O2,36.6% (active)
18,C[C@@H]1CN([C@H](C)CO)C(=O)c2cccc(NC(=O)c3ccc(-c4nccs4)cc3)c2O[C@@H]1CN(C)C(=O)Nc1ccc(C(F)(F)F)cc1,44% (active)
19,C[C@H](CO)N1C[C@H](C)[C@@H](CN(C)Cc2ccc(-c3ccccc3)cc2)Oc2ccc(NC(=O)CCC(F)(F)F)cc2CC1=O,105% (active)
20,COCC(=O)N1CC[C@@H]2[C@@H](CO)Nc3ccc(-c4cccc(C#N)c4)cc3[C@@H]21,5.66% (inactive)
21,C[C@@H]1CN([C@H](C)CO)C(=O)Cc2cc(NC(=O)Cc3ccccc3)ccc2O[C@H]1CN(C)Cc1ccc(Oc2ccccc2)cc1,83.1% (active)
22,CC(C)NC(=O)N1[C@H](C#N)[C@H](c2ccc(C#CC3CCCCC3)cc2)[C@H]1CO,67.4% (active)
